CYP2C9 activ: increases human cytochrome P450 2C9 activity; recombinant CYP2C9, luciferin-H conversion, luminescence; stronger effect = higher value; factor 1 = untreated enzyme, 0 = blocked; actives 1.4% (n = 96,000); activation factor at 5 µM;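 active = activation factor of 2 or more for CYP2C9 at a 5 µM dose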;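 note: 0 = sulfaphenazole-blocked wells and 1 = vehicle-only wells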
CYP2C19 activ: activators of human cytochrome P450 2C19; P33261; recombinant CYP2C19, luciferin-H EGE luminescence; stronger effect = higher value; 0 = fully inhibited enzyme, 1 = untreated enzyme; activation factor at 5 µM; 96,000 tested, under 10 active; AID 1025;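 active = activation factor of at least 2 at 5 µM in the primary screen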;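 note: 0 = wells with 2.5 mM tranylcypromine and 1 = vehicle-only wells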
CYP2C19 inhib: human CYP2C19 inhibition; CYP2C19 Supersomes, luciferin-H EGE luminescence, 30 min; inhibition, % at 5 µM; actives 21% (n = 96,000); AID 778;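 active = CYP2C19 inhibition above a set limit at 5 µM in the primary screen, cut at about 50% in these data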;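 note: plate controls were negative control wells for no effect and 2.5 mM tranylcypromine positive control for full effect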
Cav3 T inh: inhibitors of human Cav3.2 T-type calcium channel | Cav3.2-expressing cells, Fluo-4 calcium fluorescence FDSS; stronger effect = lower value | O95180 | actives 4% (n = 100,000) | B-score at 10 µM;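 active = single-dose well whose peak fluorescence ratio is a statistical outlier from its plate by either plate-standardised score or position-corrected B-score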
Target sequence (O95180 whole entry, looked up): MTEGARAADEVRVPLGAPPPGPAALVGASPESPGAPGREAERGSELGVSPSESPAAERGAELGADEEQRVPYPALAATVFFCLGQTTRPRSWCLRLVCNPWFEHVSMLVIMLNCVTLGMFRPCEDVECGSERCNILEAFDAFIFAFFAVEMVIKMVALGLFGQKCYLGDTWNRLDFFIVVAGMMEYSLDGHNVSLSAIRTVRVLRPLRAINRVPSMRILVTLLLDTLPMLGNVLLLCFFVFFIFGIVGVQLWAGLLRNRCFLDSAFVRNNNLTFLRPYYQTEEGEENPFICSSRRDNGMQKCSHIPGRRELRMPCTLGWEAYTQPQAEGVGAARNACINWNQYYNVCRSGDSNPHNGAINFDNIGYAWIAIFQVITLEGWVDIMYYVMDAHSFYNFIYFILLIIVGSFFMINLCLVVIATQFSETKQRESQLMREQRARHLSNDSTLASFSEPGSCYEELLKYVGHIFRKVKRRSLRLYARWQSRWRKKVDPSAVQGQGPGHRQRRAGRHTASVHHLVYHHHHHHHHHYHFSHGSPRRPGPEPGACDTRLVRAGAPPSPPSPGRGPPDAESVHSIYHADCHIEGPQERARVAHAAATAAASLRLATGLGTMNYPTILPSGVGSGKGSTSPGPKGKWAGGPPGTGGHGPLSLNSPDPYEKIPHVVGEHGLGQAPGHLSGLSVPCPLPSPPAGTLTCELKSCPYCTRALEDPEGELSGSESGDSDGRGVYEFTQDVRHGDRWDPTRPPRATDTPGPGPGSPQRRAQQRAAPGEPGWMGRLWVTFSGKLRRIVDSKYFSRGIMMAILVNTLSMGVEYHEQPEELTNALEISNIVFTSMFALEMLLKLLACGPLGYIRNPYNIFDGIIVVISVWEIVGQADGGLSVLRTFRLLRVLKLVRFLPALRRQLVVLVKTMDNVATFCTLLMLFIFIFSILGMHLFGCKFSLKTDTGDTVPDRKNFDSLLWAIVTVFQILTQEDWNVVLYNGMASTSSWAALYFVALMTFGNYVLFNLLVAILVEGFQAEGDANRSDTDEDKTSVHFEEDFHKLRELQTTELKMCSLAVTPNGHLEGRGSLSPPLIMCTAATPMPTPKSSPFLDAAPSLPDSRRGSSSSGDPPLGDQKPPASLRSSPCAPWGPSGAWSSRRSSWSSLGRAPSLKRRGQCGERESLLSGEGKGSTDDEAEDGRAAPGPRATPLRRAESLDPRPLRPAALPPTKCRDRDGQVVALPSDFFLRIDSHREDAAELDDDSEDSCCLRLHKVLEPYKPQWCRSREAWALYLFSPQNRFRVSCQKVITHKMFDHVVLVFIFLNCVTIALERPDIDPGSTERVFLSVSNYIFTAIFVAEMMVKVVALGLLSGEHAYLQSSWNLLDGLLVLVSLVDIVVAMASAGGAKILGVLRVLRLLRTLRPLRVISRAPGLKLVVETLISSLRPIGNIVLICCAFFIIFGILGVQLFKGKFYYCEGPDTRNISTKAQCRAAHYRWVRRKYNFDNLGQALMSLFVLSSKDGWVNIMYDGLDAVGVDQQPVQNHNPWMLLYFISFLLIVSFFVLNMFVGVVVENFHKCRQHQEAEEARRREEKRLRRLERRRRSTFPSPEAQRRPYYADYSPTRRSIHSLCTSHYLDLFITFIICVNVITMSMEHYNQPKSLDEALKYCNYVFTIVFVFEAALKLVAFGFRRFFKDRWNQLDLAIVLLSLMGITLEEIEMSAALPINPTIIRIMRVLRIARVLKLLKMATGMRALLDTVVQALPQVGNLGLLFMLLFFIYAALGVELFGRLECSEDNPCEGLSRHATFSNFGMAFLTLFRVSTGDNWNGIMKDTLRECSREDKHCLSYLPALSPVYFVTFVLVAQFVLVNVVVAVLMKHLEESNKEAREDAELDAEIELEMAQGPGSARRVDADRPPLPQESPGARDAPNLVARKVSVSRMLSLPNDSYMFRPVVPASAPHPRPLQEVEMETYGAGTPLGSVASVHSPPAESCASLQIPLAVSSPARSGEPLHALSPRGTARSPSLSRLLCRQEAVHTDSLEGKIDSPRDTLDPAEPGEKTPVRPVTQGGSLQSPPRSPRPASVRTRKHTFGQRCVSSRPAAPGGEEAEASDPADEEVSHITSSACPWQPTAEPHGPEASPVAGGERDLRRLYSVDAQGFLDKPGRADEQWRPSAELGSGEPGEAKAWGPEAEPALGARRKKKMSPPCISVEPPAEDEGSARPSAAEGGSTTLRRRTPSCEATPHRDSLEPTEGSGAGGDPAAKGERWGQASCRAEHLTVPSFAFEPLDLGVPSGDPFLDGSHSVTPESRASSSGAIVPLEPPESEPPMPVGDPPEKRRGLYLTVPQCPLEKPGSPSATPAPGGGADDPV
CYP2C9 inhib: human CYP2C9 inhibition. P11712. CYP2C9 Supersomes, luciferin-H conversion, luminescence. inhibition, % at 5 µM. actives 20% (n = 96,000). AID 777;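 active = blocking of liver enzyme CYP2C9 beyond about 50% at 5 µM, limit read from the data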
Active calls of the source: *; . = no result shown. Sampled rows, rich in hits. Any-hit rate of the full collection: about 27%.

SMILES	CYP2C9 activ	CYP2C19 activ	CYP2C19 inhib	Cav3 T inh	CYP2C9 inhib
NC(=O)C1=C[C@H](c2ccc(C(F)(F)F)cc2)C[C@H](OCc2ccc(CO)cc2)O1	.	.	.	-1.6	.
O=C(CCCCn1c(=O)c2ccccc2n(CC(=O)Nc2cccc(F)c2)c1=O)NCc1ccco1	0.3	0.8	20	0.94	75*
O=C(O)c1cccc(S(=O)(=O)N2CCOCC2)c1	1	1.2	-16	-0.28	-5
N#Cc1ccccc1CSc1nc2ncc(Br)cc2[nH]1	0.7	0.6	36	-0.35	33
COc1ccc(/C=C2\N=C(SC)NC2=O)cc1	0.9	0.9	7	0.0077	14
O=S(=O)(NCCOc1ccc(F)cc1)c1ccc2c(c1)OCCO2	2.4*	0.1	91*	-0.68	-144
COc1ccccc1OCC(=O)N(Cc1nc(-c2ccc(Cl)cc2)no1)C(C)C	1.6	0.2	78*	-5*	-64
CCCCSc1nnc(-c2ccc(C)cc2)n1C	1.1	0.7	29	0.91	-10
N#Cc1c(C(F)(F)F)cc(-c2ccco2)nc1SCc1ccncc1	0.1	0.1	87*	-0.96	92*
CN(C(=O)c1ccncc1)c1nnc(-c2ccncc2)s1	0.1	0	96*	2.7	94*
O=C(CCc1ccc(S(=O)(=O)N2CCOCC2)cc1)Nc1cc(Cl)ccc1N1CCOCC1	0.6	0.9	10	1.2	43
O=c1oc2cc(OCc3nn[nH]n3)ccc2c2c1CCCC2	0	0.1	95*	0.58	96*
CC(C)CC(=O)Nc1ccc2oc(-c3ccncc3)nc2c1	0.3	0.5	52*	0.75	69*
CCCCNCc1cc(Br)c(OCC(=O)N2CCOCC2)c(OC)c1	1	1	-5	0.66	-2
CCOC(=O)c1c(NC(=O)CSc2nc3ccccc3s2)sc(C)c1C	0.3	0.7	28	-3.6	65*
CSc1nc(Sc2ccccc2Cl)c2ccccc2n1	1	1.1	-6	-0.6	-5
COc1ccc(-n2c(Cc3cccn3C)nnc2SCC(=O)NC2CCCC2)cc1	0.6	0.7	32	0.28	41
Cc1cccc(-n2nc(C)cc2N)c1	1.1	1.1	-6	-0.071	-13
C=C(C)Cn1c(CCNC(=O)CC)nc2ccccc21	.	.	.	0.4	.
O=C(NC1CCCc2ccccc21)C1CCN(c2nnc(-n3cccc3)s2)CC1 (centres undefined)	0.6	0.6	37	-0.45	38
COc1ccccc1/C=C1\SC(=S)N(Nc2nc(C)cc(C)n2)C1=O	1.1	0.7	31	0.45	-12
O=C(CSc1nnc(-c2ccncc2)o1)Nc1ccccc1Cl	0.8	0.1	90*	-0.54	17
Cc1ccc(CCNC(=O)C2CCCN(S(=O)(=O)c3c(C)nn(C)c3C)C2)cc1 (centres undefined)	0.5	0.6	39	-0.15	48
CCN(CC)C(=O)Cn1cnc([N+](=O)[O-])n1	1.1	1	-5	1	-8
CCc1nc2oc3ccccc3c(=O)c2c(=O)n1Cc1ccccc1	1	1	3	1.2	4
SMILES	CYP2C9 activ	CYP2C19 activ	CYP2C19 inhib	Cav3 T inh	CYP2C9 inhib
CC(C)(C)OC(=O)N1CCC[C@H]1c1nnc(SCc2ccc(Cl)cc2Cl)o1	0.8	0.6	40	-5.8*	24
COC(=O)c1cc(OC)c(OC)cc1NC(=O)CC1CCCCC1	0.5	0.8	23	-1.1	51*
O=C(Oc1nsnc1N1CCOCC1)c1ccccc1	0.6	0.4	64*	-0.43	37
Cc1cc(N=Cc2cc(Br)ccc2O)no1	1.2	1.1	-14	0.041	-17
O=c1c2ccccc2nc(-c2ccc(Cl)c(Cl)c2)n1O	0.5	1	4	-4.3*	49
O=C(NC1CC1)C1=C[C@@H](c2ccc(Br)cc2)C[C@@H](OCc2ccc(CO)cc2)O1	.	.	.	0.32	.
CCOC(=O)c1cc2c(c(CSc3nc4ccccc4c(=O)n3Cc3ccco3)c1)OCOC2	0.3	0.9	6	0.1	67*
COCCn1nnnc1C(c1ccc2ncccc2c1)N1CCc2ccccc21 (centres undefined)	0.2	0.1	94*	-0.11	80*
COc1ccc(-n2c(=O)cc(N3CCN(c4ccccc4OC)CC3)[nH]c2=O)cc1	1.2	1.2	-18	0.054	-19
COc1ccccc1C(=O)Nc1ccc(S(=O)(=O)Nc2cc(C)nc(C)n2)cc1	0.4	1	0	1.3	56*
Cc1nn(-c2cccc(Cl)c2)c2c1C(c1cccnc1)C(C#N)=C(N)O2 (centres undefined)	0.7	0.9	9	0.86	26
CC(C)n1c(CCC(=O)O)ccc1-c1ccccc1	0.9	0.9	14	1.1	11
O=S1(=O)C=C(Sc2nc3cc(Cl)ccc3o2)c2ccccc21	0.9	0.3	66*	1	6
CCOC(=O)N1CCN(CCC(=O)Nc2ccc(C)c(Br)c2)CC1	0.9	0.8	21	.	15
COc1ccccc1C(=O)O/N=C(\N)c1ccc(Cl)cc1	3*	1	0	0.61	-199
COc1ccc(C(=O)CN(C(=O)c2ccc(Cl)cc2)N2C(=O)C3CCCCC3C2=O)cc1 (centres undefined)	0.7	0.7	29	-1.9	34
NC(=O)CC(NC(=O)Cc1ccc(Br)cc1)c1ccc(NCCc2cccc(F)c2)c([N+](=O)[O-])c1 (centres undefined)	.	.	.	-0.0038	.
CSc1cccc(NC(=O)CSc2nc3ccccc3o2)c1	0.6	0.5	53*	-3.6	38
CCOC(=O)N1CCN(c2nc3c(c(=O)[nH]c(=O)n3C)n2Cc2ccccc2Cl)CC1	1	1	-4	1.7	-3
COc1cc(C(c2c(C)[nH][nH]c2=O)c2c(C)[nH][nH]c2=O)ccc1OS(=O)(=O)c1ccc(C)cc1	0.3	0.2	85*	-1.2	66*
COc1cccc(OC)c1C(=O)N1CCN(Cc2ccncc2)CC1	0.4	0.2	78*	-0.13	63*
Cn1c(NCc2ccccc2O)nc2ccccc21	1	0.4	64*	1.3	-1
COc1ccc2[nH]c(=O)c(C(c3nnnn3C3CCCC3)N3CCN(Cc4ccc5c(c4)OCO5)CC3)cc2c1 (centres undefined)	0.2	1.1	-8	-1.5	84*
O=C(CSCC(=O)N1CCCCC1)Nc1nc(-c2ccccc2)c(-c2ccccc2)s1	.	.	.	-2.8	.
CSc1ncccc1C(=O)OCC(=O)NC(N)=O	1.3	1.2	-24	0.24	-33
SMILES	CYP2C9 activ	CYP2C19 activ	CYP2C19 inhib	Cav3 T inh	CYP2C9 inhib
COc1ccc(C)cc1S(=O)(=O)N1CCCC(C(=O)NCC2CCCO2)C1 (centres undefined)	1.1	1	-4	0.24	-9
O=[N+]([O-])c1cccnc1N1CCC(c2cc(-c3cccc(C(F)(F)F)c3)n[nH]2)CC1	0	0.3	67*	-0.36	98*
O=C(COc1ccc(Br)cc1)N1CCC(c2ccccc2)C1 (centres undefined)	0.9	0.1	88*	-4.1*	14
CCOC(=O)c1ccc(NC(=O)c2cc(S(=O)(=O)N3CCOCC3)ccc2O)cc1	0.6	1.1	-8	-0.19	42
CC(=O)Nc1cc(C(=O)OC(C(=O)c2ccccc2)c2ccccc2)ccc1C (centres undefined)	0.4	0.4	59*	.	60*
CCSc1nnc(-c2cccc(S(=O)(=O)N(C)C)c2)n1-c1cc(OC)ccc1OC	0.2	0.3	70*	-0.64	84*

High-throughput results as filed in PubChem.
